Data on 40 compounds can be found in PubChem BioAssay (NCI).

This is part of a sample that, as a whole, favours compounds with a hit. Of some 83,000 tested, about 20% had one in any assay.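 Single-dose data. Exposure time 48 hours. Values below 10 considered active.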 Unmarked numbers belong to inactive results. Calls of active or inactive are those of the source.

The subject of the assay is SK-MEL-28 melanoma. Description: NCI-60 one-dose screen, 48 h (100 = growth as untreated, 0 = no growth, -100 = all killed). The note with it: 10 µM. The procedure:
Growth inhibition of the SK-MEL-28 human tumor cell line is measured as a screen for anti-cancer activity. Cells are grown in 96 well plates and exposed to the test compound for 48 hours. Compounds are tested at a single concentration, which is 10^-5 M for most compounds. The reported endpoint is percent growth (GI% or GIPRCNT), where numbers from 0 - 100% represent growth inhibition, and numbers from -100% - 0 represent cell death. For example, a value of 40 represents 60% growth inhibition. A value of 0 means no net growth occurred over the course of the experiment. A value of -40 indicates 40% of cells at the beginning of the experiment died by the end of the experiment. A value of -100 means all cells are dead at the end of the experiment.
NCI-60 Human Tumor Cell Lines Screen was performed using the standard one-dose NCI protocol, which is described in more detail at https://dtp.cancer.gov/discovery_development/nci-60/default.htm.
Compounds with GIPRCNT values below 10 were considered active. Activity score was based on GIPRCNT using the following formula: […]
Score is 0 for GIPRCNT values of 100 or above, 50 for GIPRCNT values of 0, and 100 for GIPRCNT values of -100.
For the compound `CCCCSc1nc(Nc2ccc(/C(C)=N/NC(N)=S)cc2)c(C#N)c(-c2ccc(F)cc2)n1`, the growth is 64%.

Take `O=C(c1ccc(O)cc1)C1[C@H](c2ccc(Br)cc2)[C@@H](c2ccccc2)NC12C(=O)Nc1ccc(Br)cc12` (stereo not given in full): the growth was 26.2%.

Take `COc1cc(C2CC(c3ccccc3)=Nc3c(N)nc(N)nc3N2)ccc1Oc1nc(Nc2ccc(F)cc2)nc(N(C)C)n1` (stereo not given): the growth was 67.8%.

`O=c1[nH]c2ccccc2cc1CSc1ccc(Nc2nccc(-c3ccc(C(F)(F)F)cc3)n2)cc1`: the growth was 78.7%.

In the case of `O=C(CNc1nc(-c2ccccc2)cs1)Nc1ccc(Cl)cc1`, the growth was -96.2% (active).

Regarding `COc1ccc(N(C)c2cc(C#N)nc3ccccc23)cc1/C=C/C(=O)NO`, the growth is -73.8% (active).

For `COc1ccc(/C=N/N=C(\C)c2ccc3c(c2)Nc2ccccc2S3)cc1O`, the growth is 60.9%.

With `CCCCCCCCCCCCCCCCCCCC(=O)NCCc1c[nH]c2ccc(O)cc12`, the growth was 106%.

With `COc1ccc(C(=O)/C=C/c2cc(C(F)(F)F)cc(C(F)(F)F)c2)cc1S(N)(=O)=O`, the growth is -98.2% (active).

For the compound `CN1CCN(c2ccc(C(=O)/C=C/c3ccc(OC(F)F)cc3)cc2)CC1`, the growth was 67.5%.

For `CC(=O)c1cc(C(=O)N2c3ccccc3Sc3ccccc32)n2ccc(C)cc12`, the growth is 48.7%.

For `O=C(NO)c1ccc(Cn2ccc3c(Nc4ccccc4)ncnc32)cc1`, the growth is 5.83% (active).

Consider `NS(=O)(=O)c1ccc(NC(=O)CSc2ccc(-c3ccccc3)nn2)c(Br)c1`, for which the growth is 94.7%.

Turning to `CC1=C(c2cc(-c3ccc(Cl)cc3)c(C#N)c(N)n2)C(c2ccccc2)NC(=S)N1` (stereo not given), the growth was 57.7%.

Consider `O=C(Nc1nc2ccc([N+](=O)[O-])cc2s1)Nc1cc(Cl)ccc1I`, for which the growth is -52.7% (active).

For `CC(=O)Nc1ccc(-c2cn(-c3cccc(C(=O)Nc4ccc(F)c(C(F)(F)F)c4)c3)nn2)cn1`, the growth is 60.3%.

Take `COc1ccc(/C=C/C(=O)c2ccc(N3CCN(C)CC3)cc2)c(C(F)(F)F)c1`: the growth is 52%.

For `COc1ccc(/C(CSc2nnc(-c3c[nH]c4ccccc34)n2-c2ccccc2)=N/O)cc1`, the growth is 37.4%.

With `COc1cc(/C=N/NC(=O)c2ccc3nc(-c4ccc(Cl)cc4)[nH]c3c2)cc(OC)c1OC`, the growth is -87.9% (active).

With `O=C(Nc1ccc(I)cc1)Nc1nc2ccc([N+](=O)[O-])cc2s1`, the growth was -99% (active).

`Cn1cc(-c2cc(N)n3nc(-c4c[nH]c5ccc(Br)cc45)cc3n2)c2cc(Br)cnc21`: the growth is -87.1% (active).

For the compound `COc1ccc2[nH]c(O)c(N=NC(=O)COc3ccc(NC(=O)Nc4ccc(Cl)c(Cl)c4)cc3)c2c1`, the growth was -59.8% (active).

Regarding `COc1cc(Cn2c(C(F)(F)F)cc3c(Cl)ncnc32)ccn1`, the growth was 27.9%.

Regarding `CS(=O)(=O)Nc1ccc(-c2ccc3c(c2)ncn3-c2ccc(NC(=O)Nc3ccc(Br)cc3)cc2)cc1`, the growth was 1.57% (active).

`CCCn1c(=O)c2[nH]c(-c3ccc(OCc4nc5ccc(C#N)cc5[nH]4)cc3)nc2n(CCC)c1=O`: the growth is 90.8%.

Take `CC(=O)Nc1ccc(-c2cn(-c3cccc(C(=O)Nc4cc(C(F)(F)F)cc(C(F)(F)F)c4)c3)nn2)cn1`: the growth is -46.4% (active).

`CC[C@]12C=CCN3CC[C@@]4(c5cc(C#CCNc6ccc(C)c(Nc7nccc(-c8cccnc8)n7)c6)c(OC)cc5N(C)[C@H]4[C@@](O)(C(=O)OC)[C@@H]1OC(C)=O)C32` (stereo not given in full): the growth was 37.5%.

Consider `Cc1cc2c(c(O)c1Br)-c1ncoc1C(=O)[C@]1(C)CC[C@H](C(C)C)[C@H]21`, for which the growth is 46.6%.

In the case of `COc1ccc(CCN2C(=O)/C(=C/c3csc(C#N)n3)SC2=S)cc1`, the growth is -10.9% (active).

In the case of `COc1ccc2[nH]c(=O)c(CSc3ccc(Nc4nccc(-c5ccc(Cl)cc5)n4)cc3)cc2c1`, the growth is 109%.

In the case of `Nc1nc2c(F)c(F)c(F)c(F)c2s1`, the growth was 109%.

Take `CCCCCCCCCCCCCCCCCCCC(=O)NCCc1c[nH]c2ccc(OC(=O)NOCCOCCOCCOCCOCCOCCOCCOCCOCCOCCOCCOCCOCCOCCOCCOCCOCCOCCOCCOCCOCCOCCOC)cc12`: the growth was -2.99% (active).

Take `Cc1nc(Nc2nc(C)c3ccc(OCCN4CCOCC4)cc3n2)[nH]c(=O)c1C`: the growth was -21.3% (active).

With `O=c1[nH]c2ccccc2cc1CSc1ccc(Nc2nccc(-c3ccc(Cl)cc3)n2)cc1`, the growth is 43.2%.

With `COc1ccc(/C=C/C(=O)c2ccc(S(=O)(=O)NCCNc3nc(Nc4ccc(F)cc4)nc(N(C)C)n3)cc2)cc1`, the growth is 31.6%.

`Nc1nc(-c2ccccc2)cc(-c2cc3ccccc3nc2Cl)n1`: the growth was 103%.

Take `O=C1NC(=NC23CC4CC(CC(C4)C2)C3)N/C1=C\c1ccc2ncoc2c1`: the growth was -18.6% (active).

`O=c1[nH]c2ccccc2cc1CSc1ccc(Nc2nccc(-c3ccc4ccccc4c3)n2)cc1`: the growth is 65.7%.

As to `CC(=O)NCC1=C(C)C=C2C(=O)[C@](C)(O)C3(CC3)C(C)=C21`, the growth was -93.3% (active).

As to `CCOC(=O)C1=C(N)N(c2ccccc2)C2=C(C(=O)CC(C)(C)C2)C1c1ccc(Cl)cc1` (stereo not given), the growth is 44.5%.
